# Laboratory results from PubChem BioAssay (Tox21).
# “And” between values parts separate entries of the source, which are not always exact repeats. Equal entries are not always repeated. Values without a mark were called inactive. Records with an inconclusive call do not appear. A call without a number means that no potency is given here. The source made the active and inactive calls. Calls follow the shape of the full dose curve.
# Legend:
# [1] = molecular target: Acetylcholinesterase (Homo sapiens) (UniProt P22303); experiment: Acetylcholinesterase (AChE) small molecule antagonists: colormetric cell-based qHTS assay (AID 1347395); also: nearly all actives have a fitted effect of over 30% in size; also: potency is read from the fitted curve at half-maximal effect
# Method in brief: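 Neuroblastoma line SH-SY5Y supplied the enzyme; cells were preincubated with compound for 30 min at 37 C and 5% CO2. Acetylthiocholine with DTNB was then added for 90 min at 37 C, and thiocholine was measured by colour.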
# [2] = molecular target: Acetylcholinesterase (Homo sapiens) (UniProt P22303); experiment: Acetylcholinesterase (AChE) small molecule antagonists: fluorescence cell-based qHTS assay (AID 1347398); settings: Potency: AChE activity; outcome: AChE activity; also: nearly all actives have a fitted effect of over 50% in size; also: potency is read from the fitted curve at half-maximal effect
# Method in brief: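 Homogeneous quantitative HTS format. SH-SY5Y cells seeded at 2,000 per well settle overnight at 37 C. Compound pretreatment runs 30 min (37 C, 5% CO2); substrate/probe mix then reacts 40 min at RT before reading 490/520 nm.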
# [3] = molecular target: Acetylcholinesterase (Homo sapiens) (UniProt P22303); experiment: Acetylcholinesterase (AChE) small molecule antagonists: enzyme-based qHTS assay with human liver microsomes (AID 1347399); settings: Potency: qHTS inhibition; outcome: qHTS inhibition; also: nearly all actives have a fitted effect of over 60% in size; also: potency is read from the fitted curve at half-maximal effect
# Method in brief: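 Recombinant human AChE (50 mU/mL in the enzyme mix) and human liver microsomes (0.25 mg/mL final) were preincubated with compound and NADPH (0.25 mg/mL final) for 30 min at 37 C. Acetylthiocholine/DTNB was then added; thiocholine was read colorimetrically after 10 min at room temperature.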
# [4] = molecular target: Acetylcholinesterase (Homo sapiens) (UniProt P22303); experiment: Acetylcholinesterase (AChE) small molecule antagonists: enzyme-based qHTS assay (AID 1347397); settings: Potency: AChE enzyme activity inhibition; outcome: AChE enzyme activity inhibition; also: nearly all actives have a fitted effect of over 55% in size
# Method in brief: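 First, recombinant human AChE (50 mU/mL as dispensed) received test compound or DMSO. Second, plates stood 30 min at room temperature. Third, DTNB and acetylthiocholine were added, followed by 10 min at room temperature and colorimetric detection.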
# Chain of Acetylcholinesterase (Homo sapiens) (P22303 whole entry, looked up): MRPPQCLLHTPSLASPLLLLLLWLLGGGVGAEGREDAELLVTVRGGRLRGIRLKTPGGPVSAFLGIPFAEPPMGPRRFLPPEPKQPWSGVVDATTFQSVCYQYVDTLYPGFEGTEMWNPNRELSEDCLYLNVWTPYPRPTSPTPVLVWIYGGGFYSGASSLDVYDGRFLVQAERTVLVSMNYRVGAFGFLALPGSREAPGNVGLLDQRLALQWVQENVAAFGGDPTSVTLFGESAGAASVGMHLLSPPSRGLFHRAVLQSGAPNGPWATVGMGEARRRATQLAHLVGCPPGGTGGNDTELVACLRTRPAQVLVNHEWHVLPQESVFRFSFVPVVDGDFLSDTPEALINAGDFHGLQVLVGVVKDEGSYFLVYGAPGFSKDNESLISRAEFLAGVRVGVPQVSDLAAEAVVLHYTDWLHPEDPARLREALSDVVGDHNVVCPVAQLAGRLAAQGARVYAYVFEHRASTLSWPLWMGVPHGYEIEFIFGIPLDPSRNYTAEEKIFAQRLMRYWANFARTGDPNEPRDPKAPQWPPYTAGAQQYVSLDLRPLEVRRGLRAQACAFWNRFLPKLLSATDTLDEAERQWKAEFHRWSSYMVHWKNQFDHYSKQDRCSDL
smiles,measurement,setting,value
CC(=O)OC(C)OC(=O)C(C)c1ccc(-c2ccccc2)c(F)c1 (centres undefined),Potency,[1],inactive
same,Potency,[2],inactive
same,Potency,[3],inactive
CCc1ccc(CC)cc1,Potency,[1],inactive
same,Potency,[2],inactive
same,Potency,[3],inactive
CCC1(C)CC(=O)NC1=O (centres undefined),Potency,[1],inactive
same,Potency,[2],inactive
same,Potency,[3],inactive
c1ccc(OCCOc2ccccc2)cc1,Potency,[1],inactive
same,Potency,[2],inactive
same,Potency,[3],inactive
Nc1c[n+](N2CCOCC2)no1,Potency,[1],inactive
same,Potency,[2],inactive
same,Potency,[3],inactive
CN1Cc2cc(C(=O)N3CCC(C4CCNCC4)CC3)ccc2N[C@@H](CC(=O)O)C1=O,Potency,[1],inactive
same,Potency,[2],inactive
same,Potency,[3],inactive
CCN(CC)c1ccc(N=Nc2ccccc2)cc1,Potency,[1],inactive
same,Potency,[2],inactive
same,Potency,[3],inactive
CCC1COC(=O)O1 (centres undefined),Potency,[1],inactive
same,Potency,[2],inactive
same,Potency,[3],inactive
CC(C[N+](C)(C)C)OC(N)=O (centres undefined),Potency,[1],inactive
same,Potency,[2],inactive
same,Potency,[3],inactive
Fc1ccc(Br)cc1,Potency,[1],inactive
same,Potency,[2],inactive
same,Potency,[3],inactive
CCCCCCCCCCCCc1ccccc1,Potency,[1],inactive
same,Potency,[2],inactive
same,Potency,[3],inactive
O=C(CCN1CCN(CCO)CC1)N1c2ccccc2Sc2ccc(C(F)(F)F)cc21,Potency,[1],inactive
same,Potency,[2],inactive
same,Potency,[3],inactive
CCCCCC(C)=O,Potency,[1],inactive
same,Potency,[2],inactive
CC(C)(CO)[C@@H](O)C(=O)NCCC(=O)O,Potency,[1],inactive
same,Potency,[2],inactive
same,Potency,[3],inactive
C[C@]12CCC(=O)C=C1[C@@H]1C[C@@H]1[C@H]1[C@@H]3[C@@H]4C[C@@H]4[C@@]4(CCC(=O)O4)[C@@]3(C)CC[C@@H]12,Potency,[1],inactive
same,Potency,[2],inactive
same,Potency,[3],inactive
Nc1cc(Cl)c(-c2cc(Cl)c(N)cc2Cl)cc1Cl,Potency,[1],inactive
same,Potency,[2],inactive
same,Potency,[3],inactive
C1=CCCC1,Potency,[1],inactive
same,Potency,[2],inactive
same,Potency,[3],inactive
CCCCCCCCOC(=O)c1ccc(O)cc1,Potency,[1],inactive
same,Potency,[2],inactive
same,Potency,[3],inactive
N=c1nc(N2CCCCC2)cc(N)n1O,Potency,[1],inactive
same,Potency,[2],inactive
same,Potency,[3],inactive
CC(=O)[C@H]1CC[C@H]2[C@@H]3CCC4=CC(=O)CC[C@]4(C)[C@H]3CC[C@]12C,Potency,[1],39.7 µM (active) and 35.6 µM (active)
same,Potency,[2],28.1 µM (active) and 31.7 µM (active)
same,Potency,[3],inactive
O=[N+]([O-])c1cccc(C(F)(F)F)c1,Potency,[1],inactive
same,Potency,[2],inactive
same,Potency,[3],inactive
CCCC(=O)Nc1ccc(O)c(C(C)=O)c1,Potency,[1],inactive
same,Potency,[2],inactive
same,Potency,[3],inactive
C1CN(CCOCCN2CCOCC2)CCO1,Potency,[1],inactive
same,Potency,[2],inactive
same,Potency,[3],inactive
CC(=O)OC1CCCCC1,Potency,[1],inactive
same,Potency,[2],inactive
same,Potency,[3],inactive
Cc1cc2nc3ccc(=[N+](C)C)cc-3sc2cc1N,Potency,[1],1.38 µM (active)
same,Potency,[2],2.19 µM (active)
same,Potency,[3],24.5 µM (active)
COc1ccccc1/C=C/C=O,Potency,[1],inactive
same,Potency,[2],inactive
same,Potency,[3],inactive
Cc1cccc(O)c1C,Potency,[1],inactive
same,Potency,[2],inactive
same,Potency,[3],inactive
ClCCCl,Potency,[1],inactive
same,Potency,[2],inactive
same,Potency,[3],inactive
CC(C)S,Potency,[1],inactive
same,Potency,[2],inactive
same,Potency,[3],inactive
CC(C)(C)c1ccc(C(=O)CCCCl)cc1,Potency,[1],inactive
same,Potency,[2],inactive
same,Potency,[3],inactive
CCN=C1C=CC(=C(c2ccc(N(CC)CC)cc2)c2ccc(N(CC)CC)cc2)c2ccccc21,Potency,[1],62.9 µM (active)
same,Potency,[2],39.7 µM (active)
same,Potency,[3],inactive
CCCCCCCCCCCCc1ccccc1O,Potency,[1],inactive
same,Potency,[2],inactive
same,Potency,[3],inactive
CCCCC(CC)CN=C(N)NC(N)=NCCCCCCN=C(N)NC(N)=NCC(CC)CCCC (centres undefined),Potency,[1],inactive
same,Potency,[2],13.8 µM (active)
same,Potency,[3],inactive
C=CC(C)(C)C,Potency,[1],inactive
same,Potency,[2],inactive
same,Potency,[3],inactive
CCCCCCCO,Potency,[1],inactive
same,Potency,[2],inactive
same,Potency,[3],inactive
Cc1ccc2c(c1)C(=O)OC2=O,Potency,[1],inactive
same,Potency,[2],inactive
same,Potency,[3],inactive
CC(C)COC(=O)/C=C/c1ccccc1,Potency,[1],inactive
same,Potency,[2],inactive
same,Potency,[3],inactive
CCOc1ccc([N+](=O)[O-])cc1,Potency,[1],inactive
same,Potency,[2],inactive
same,Potency,[3],inactive
Nc1nnc(-c2cccc(Cl)c2Cl)c(N)n1,Potency,[1],inactive
same,Potency,[2],inactive
same,Potency,[3],inactive
OCCO,Potency,[1],inactive
same,Potency,[2],inactive
same,Potency,[3],inactive
Nc1ccc(O)c(C(=O)O)c1,Potency,[1],inactive
same,Potency,[2],inactive
same,Potency,[3],inactive
O=C1C(CCS(=O)c2ccccc2)C(=O)N(c2ccccc2)N1c1ccccc1 (centres undefined),Potency,[1],inactive
same,Potency,[2],inactive
same,Potency,[3],inactive
C1CCC2OC2C1 (centres undefined),Potency,[1],inactive
same,Potency,[2],inactive
same,Potency,[3],inactive
C1=Cc2ccccc2C1,Potency,[1],inactive
same,Potency,[2],inactive
same,Potency,[3],inactive
O=C(O)Cc1ccc2c(c1)C(=O)c1ccccc1CO2,Potency,[1],inactive
same,Potency,[2],inactive
same,Potency,[3],inactive
Cc1cnc(NC(=O)C2=C(O)c3ccccc3S(=O)(=O)N2C)s1,Potency,[1],inactive
same,Potency,[2],inactive
same,Potency,[3],inactive
CCCCCCCCCCCCCCO,Potency,[1],inactive
same,Potency,[2],inactive
same,Potency,[3],inactive
COc1ccc2c(c1)c(CC(=O)O)c(C)n2C(=O)c1ccc(Cl)cc1,Potency,[1],inactive
same,Potency,[2],inactive
same,Potency,[3],inactive
CCOc1cc([N+](=O)[O-])c(OCC)cc1N1CCOCC1,Potency,[1],inactive
same,Potency,[2],inactive
same,Potency,[3],inactive
N[C@@H](COP(=O)(O)O)C(=O)O,"activity, negative = inhibition",[1],0.067% [at 23.6 µM]
same,"activity change, negative = inhibition",[2],4.21% [at 23.8 µM]
same,"activity change, negative = inhibition",[3],4.37% [at 23.6 µM]
CCCNCCC,Potency,[1],inactive
same,Potency,[2],inactive
same,Potency,[3],inactive
CCCCC(CC)CCC(CC(C)C)OS(=O)(=O)O (centres undefined),Potency,[1],inactive
same,Potency,[2],inactive
same,Potency,[3],inactive
Cn1c(N)nc2nc[nH]c2c1=O,Potency,[1],inactive
same,Potency,[2],inactive
same,Potency,[3],inactive
C=C1C2CCC(C2)C1(C)C (centres undefined),Potency,[1],inactive
same,Potency,[2],inactive
same,Potency,[3],inactive
CC(C)N(c1ccccc1)C(C)C,Potency,[1],inactive
same,Potency,[2],inactive
same,Potency,[3],inactive
C=CC(=O)OCCOCCOC(=O)C=C,Potency,[1],inactive
same,Potency,[2],inactive
same,Potency,[3],inactive
c1ccc2sc(SSc3nc4ccccc4s3)nc2c1,"activity, negative = inhibition",[1],-2.2% [at 23.6 µM]
same,"activity change, negative = inhibition",[2],3.45% [at 23.8 µM]
same,"activity change, negative = inhibition",[3],-1.01% [at 23.6 µM]
CCOC(=O)c1cccc(N)c1,outcome,[4],inactive
same,outcome,[2],inactive
same,outcome,[3],inactive
CC(=O)OC(C)c1ccccc1 (centres undefined),Potency,[4],inactive
same,Potency,[2],inactive
same,Potency,[3],inactive
COc1cc([N+](=O)[O-])ccc1N,Potency,[4],inactive
same,Potency,[2],inactive
same,Potency,[3],inactive
